OTUD3 block: human OTUD3 deubiquitinase inhibition. inhibition, % at 25 µM. AID 1645858. purified OTUD3, Ub-rhodamine fluorescence, 2 h. hit rate 0.7% among 47,000. Q5T2D3
USP30 inh: human USP30 deubiquitinase inhibition; Q70CQ3; purified USP30, Ub-rhodamine cleavage fluorescence; inhibition, % at 25 µM; hit rate 5.3% among 47,000
USP17 block: human USP17-like deubiquitinase inhibition. hit rate 6.5% among 47,000. inhibition, % at 50 µM. AID 1645855. purified USP17, Ub-rhodamine cleavage fluorescence, 3 h
Target sequence (A8MUK1 whole entry, looked up): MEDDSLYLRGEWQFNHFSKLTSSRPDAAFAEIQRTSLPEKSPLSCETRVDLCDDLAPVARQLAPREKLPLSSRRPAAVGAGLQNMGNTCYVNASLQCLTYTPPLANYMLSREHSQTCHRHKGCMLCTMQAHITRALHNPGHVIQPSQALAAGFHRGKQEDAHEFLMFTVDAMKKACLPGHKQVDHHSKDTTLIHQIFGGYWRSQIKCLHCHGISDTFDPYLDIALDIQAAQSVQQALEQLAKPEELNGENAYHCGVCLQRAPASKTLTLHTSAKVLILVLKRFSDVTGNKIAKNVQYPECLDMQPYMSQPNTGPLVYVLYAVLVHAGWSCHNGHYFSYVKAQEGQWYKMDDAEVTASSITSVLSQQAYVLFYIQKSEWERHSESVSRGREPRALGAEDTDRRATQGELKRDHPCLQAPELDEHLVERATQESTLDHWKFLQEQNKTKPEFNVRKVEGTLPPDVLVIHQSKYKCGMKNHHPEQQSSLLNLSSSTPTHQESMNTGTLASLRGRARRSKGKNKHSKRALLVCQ
USP28 inh: inhibitors of human USP28 deubiquitinase. Q96RU2. purified USP28, Ub-rhodamine cleavage fluorescence, 30 min. inhibition, % at 25 µM. hit rate 3% among 47,000. AID 1645857
Large screens that a line does not name were inactive. Only some compounds are listed: those with a hit (about 11% of all), similar ones and a draw of the others. Cut-off read from the data, not from the text of the source: active = inhibition above about 30%; inactive = the rest.

COc1ccc(CN2CCc3oc(C)c(C(=O)NCc4cccnc4)c3C2)cc1	none
CC(=O)N1Cc2ccccc2OC2(CCN(Cc3cnc(C(C)C)nc3)CC2)C1	none
COc1cccc(CN2CCC3(CC2)Nc2ccccc2C2=NCCN23)c1	none
COc1ccc(S(=O)(=O)Nc2c(C)c(C)cc3c2nc(C)n3Cc2cccc(C)c2)cc1	USP30 inh 33
Cc1sc2nc(C3CC3)n(C3CCN(C(=O)C4CCC4)CC3)c(=O)c2c1C	USP30 inh 39
Cc1nn(-c2cccc(C(F)(F)F)c2)c2c1C(c1ccccc1)N1C=C(Cl)C=C(Cl)C1=N2 (configuration not stated)	USP17 block 34.9
Cc1noc(-c2ccc(-n3ncc(C(=O)NC(C)c4ccccc4)c3C)nc2)n1 (configuration not stated)	none
O=C1NC2(CCCC2)C(=O)N1Cc1nc(-c2ccc(Cl)cc2)no1	none
Cc1ccc(NC(=O)Nc2ccc(C)n(CC(=O)Nc3ccc(C)cc3C)c2=O)cc1	OTUD3 block 74, USP30 inh 74, USP17 block 79, USP28 inh 53
CN1CCCC(OC(=O)c2cccc(Cl)c2)C1 (configuration not stated)	none
CCOC(=O)c1c(N)n(CC(C)NC(=O)C2CC2)c2nc3ccccc3nc12 (configuration not stated)	USP17 block 30
c1ccc2c(-c3nc(C4CC4)no3)nnc(NC3CCCCC3)c2c1	USP30 inh 33.4
Cc1nc(-c2ccc(NC(=O)N3CCN(c4ccccc4F)CC3)cc2)no1	none
COc1ccc(-n2nnc3c(SCC(=O)Nc4cc(C)on4)ncnc32)cc1	USP17 block 57
CCc1ccccc1NC(=O)Cc1nc(-c2ccccc2)n[nH]1	none
O=C(c1ccc(F)cc1)c1ccc(OCc2cc(=O)n3ccsc3n2)cc1	none
O=C(c1c2c(-c3cccnc3)ncnc2n2ccccc12)N1CCCC1	none
O=C(Nc1ccc(Cl)cc1)c1cccc(OCc2ccccc2)c1	none
CCC1CCCCN1CCCN1C(=O)C2C(C(=O)Nc3cccc(Cl)c3)C3C=CC2(O3)C1C(=O)NC1CCCCC1 (configuration not stated)	none
O=c1[nH]c(=O)c2c(-c3ccc(-c4ccccc4)cc3)ccnc2[nH]1	USP30 inh 45.0
Cc1ccc(NC(=O)c2ccc(Nc3nnc(C)c4ccccc34)cc2)cc1	USP17 block 52, USP28 inh 75
O=C(COC(=O)CCCc1c[nH]c2ccccc12)Nc1ccc2c(c1)OCO2	USP28 inh 40
Cc1ccc(C)c(N2CCn3c2nc2c3c(=O)[nH]c(=O)n2C)c1	none
O=C(Nc1cccc(F)c1)N1CCc2nc3ccccc3n2CC1	none
O=C(CCc1nnc2ccc(N3CCCCC3)nn12)NC1CCCCC1	none
Cn1c(CN2CCOCC2)nnc1SCC(=O)c1ccc(F)cc1	none
COc1ccc(-c2noc(CC(=O)Nc3cccc(C#N)c3)n2)cc1	USP17 block 39
Cc1cccc(NC(=O)CSc2ccc(-n3cnc(-c4ccccc4)c3)nn2)c1	USP30 inh 61
Cc1cccc(CN2CCCCCC2c2cc(C)on2)n1 (configuration not stated)	none
COC1/C=C/OC2(C)Oc3c(C)c(O)c4c(c3C2=O)C(=O)C=C(NC(=O)/C(C)=C\C=C\C(C)C(O)C(C)C(O)C(C)C(OC(C)=O)C1C)C4=O (configuration not stated)	USP17 block 64
Cc1cc(-c2cncnc2C2CCCN(C(=O)C3CC3)C2)on1 (configuration not stated)	none
O=C(Nc1cccc2ccccc12)C1CCCN(S(=O)(=O)Cc2ccccc2)C1 (configuration not stated)	USP17 block 73
O=C(Nc1ccccc1Cl)C1Cc2ccccc2CN1C(=O)c1ccccc1 (configuration not stated)	none
CCCC(=O)c1c[nH]c(C(=O)NCc2ccc(F)cc2)c1	USP17 block 69, USP28 inh 35
C[C@@H]1Cc2cc(O)cc(O)c2C(=O)O[C@H](C)CC(=O)OC[C@@H](O)CC(=O)O[C@H](C)Cc2cc(O)cc(O)c2C(=O)O[C@H](C)CC(=O)O1	none
CCOC(=O)N1CCC(NC(=O)c2cn(-c3ccc(C)cc3)nn2)CC1	USP17 block 60 (no result: USP30 inh, USP28 inh)
C=C(NC(C)=O)C(=O)CCC(N)=O	none
Cc1cc(=O)n2c(n1)NC(Nc1ccc(F)cc1)=NC2c1ccco1 (configuration not stated)	none (no result: USP17 block)
CCOc1ccc(Oc2ccc(NC(=O)COc3ccc(C(=O)c4ccccc4)cc3)cc2)cc1	none
O=C(NCC1CC1)c1ncn2c1CN(CC1CC1)S(=O)(=O)c1ccccc1-2	USP30 inh 33.8
O=S(=O)(c1ccccc1)N1CCN(c2ccc(-c3cccnc3)nn2)CC1	USP17 block 49
O=C(c1cccnn1)N1CCCC1c1ncc(Cc2ccc(F)cc2)o1 (configuration not stated)	none
CN(C)c1ccc(NC(=O)CSc2nnc(-c3ccc(S(=O)(=O)N4CCOCC4)cc3)n2C)cc1	USP30 inh 44.7
Cc1cc2c3c([nH]c2cc1S(=O)(=O)N1CCCCC1C)CCCC3=O (configuration not stated)	USP17 block 36.8
CCCCCCCCCC(CCCCCCCCCC(=O)O)O[C@H]1O[C@@H](COC(C)=O)[C@H](O)[C@@H](OC(=O)CC(=O)O)[C@H]1O (some centres not stated)	USP30 inh 47, USP17 block 33, USP28 inh 35
Cc1cc(O)c2c(=O)c3c(O)cccc3oc2c1O	USP17 block 37.4
Cc1cccc(-c2noc(Cn3c(=O)[nH]c4cc5c(cc4c3=O)OCO5)n2)c1	none
CCCn1nc(-n2cnnc2)c(NC(=O)c2ccc(F)cc2)c1C	none
Cc1ccc(C(=O)Nc2nc3n(n2)C(c2ccccc2)CC(=O)N3)cc1 (configuration not stated)	USP17 block 70.8
COc1ccc(CCNC(=O)CCCCn2c(=O)c3ccccc3n(Cc3cccc(F)c3)c2=O)cc1OC	USP30 inh 54.9, USP17 block 59.8
CN(Cc1ccccc1)C(=O)C1=NOC2(CCNC2)C1 (configuration not stated)	none
CC(/C=C/C(=O)NO[C@@H]1O[C@H](CO)[C@@H](O)[C@H](O)[C@H]1O)=C\C(C)C(=O)c1ccc(N(C)C)cc1 (some centres not stated)	USP17 block 43
NS(=O)(=O)c1ccc(CCNc2ccn3nc(-c4ccccc4)cc3n2)cc1	USP17 block 31.0
O=c1[nH]c2ccccc2cc1CN(c1ccccc1)S(=O)(=O)c1ccc(Cl)cc1	USP17 block 48
O=C1[C@@H]2Cc3c([nH]c4ccccc34)C(c3ccc([N+](=O)[O-])cc3)N2C(=O)CN1CCN1CCOCC1 (some centres not stated)	none
O=c1ccc(-c2noc(-c3ccc4cc[nH]c4c3)n2)c[nH]1	USP17 block 58.8
C[C@]12C(=O)N(C3CCCC3)CC(=O)N1CC(c1ccc(Br)cc1)c1c2[nH]c2ccccc12 (some centres not stated)	none
O=C(CCc1nnc2n(Cc3ccccc3)c(=O)c3ccccc3n12)NCc1ccccn1	none
Cn1c(-c2nnc(SCC(=O)NCCc3ccccc3)o2)cc2ccccc21	USP30 inh 57, USP17 block 43
COC(=O)c1ccc(NC(=O)CSc2nc3ncc(Cl)cc3[nH]2)cc1	none
Cn1ncc(Cl)c1C(=O)Nc1ccc2nc(NC(=O)C3CCCCC3)sc2c1	USP17 block 37.8
Nc1nccc(-c2ccc3c(c2)CCC3)n1	none
